Assay outcomes from PubChem.
KCNQ2 inh: KCNQ2 (rat) channel inhibition. CHO-K1 KCNQ2, FluxOR thallium flux, 20 min; hits give low values. 310,000 compounds, 1.1% hits. B-score at 10 µM. AID 2156;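 active means fluorescence ratio B-score at most minus 3 library SDs, with starting brightness B-score within 2 library SDs, cut at about -5.5 in these data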
Target sequence (O88943 whole entry, looked up): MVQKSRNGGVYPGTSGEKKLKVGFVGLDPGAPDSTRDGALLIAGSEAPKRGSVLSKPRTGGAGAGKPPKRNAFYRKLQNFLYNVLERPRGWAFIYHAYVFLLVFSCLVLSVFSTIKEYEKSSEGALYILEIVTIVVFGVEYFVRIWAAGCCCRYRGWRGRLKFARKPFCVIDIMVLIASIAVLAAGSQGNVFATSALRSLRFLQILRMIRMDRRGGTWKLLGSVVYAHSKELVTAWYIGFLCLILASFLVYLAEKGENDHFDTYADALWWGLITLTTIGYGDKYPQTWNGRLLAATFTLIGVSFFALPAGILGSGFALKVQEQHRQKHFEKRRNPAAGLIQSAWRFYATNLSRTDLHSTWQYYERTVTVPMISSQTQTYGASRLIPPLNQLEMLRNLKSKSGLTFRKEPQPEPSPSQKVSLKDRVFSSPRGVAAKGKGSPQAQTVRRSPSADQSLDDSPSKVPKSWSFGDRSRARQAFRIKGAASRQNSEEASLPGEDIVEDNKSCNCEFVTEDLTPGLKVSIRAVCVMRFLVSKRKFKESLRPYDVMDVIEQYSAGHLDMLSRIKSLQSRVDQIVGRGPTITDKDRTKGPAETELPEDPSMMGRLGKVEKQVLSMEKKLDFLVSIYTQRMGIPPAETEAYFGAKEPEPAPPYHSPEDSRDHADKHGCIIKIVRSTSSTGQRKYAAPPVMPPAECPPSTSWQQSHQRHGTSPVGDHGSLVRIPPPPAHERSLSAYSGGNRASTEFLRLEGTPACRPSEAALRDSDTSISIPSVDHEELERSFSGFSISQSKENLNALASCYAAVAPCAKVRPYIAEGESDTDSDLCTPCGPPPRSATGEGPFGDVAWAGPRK
KCNQ2 enhance: enhances the rat KCNQ2 potassium channel | O88943 | CHO-K1 KCNQ2, FluxOR thallium flux fluorescence; hits give high values | B-score at 10 µM | 310,000 compounds, 0.54% hits | AID 2239;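 active means fluorescence ratio B-score at least 3 SD of library B-scores, with initial fluorescence B-score within 3 of them, cut at about 5.3 in these data; same plate scores as AID 2156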;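 further: B-score of peak minus minimum over baseline fluorescence ratio after K+ and Tl+ stimulus; positive B-score means potentiation of KCNQ2 with more thallium influx and brighter signal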
* marks the source's active call; other numbers are inactive results; i = inactive; x = no result shown. The list is not random: actives were taken first. Their share in the collection is about 1.6%.

SMILES	KCNQ2 inh	KCNQ2 enhance
O=C(COc1ccc(Br)cc1)N1CCC(c2ccccc2)C1 (stereo unspecified)	-5.58*	-5.58
CCOC1=C/C(=C/c2c(N)n3nc(-c4ccccc4)sc3nc2=O)C=CC1=O	-6.88*	-6.88
COC(=O)c1cn(CCOc2ccccc2)c2ccccc12	i	x
CCOC(=O)N1CCN(S(=O)(=O)N2CCCC(C(=O)NCCCN3CCCCC3)C2)CC1 (stereo unspecified)	i	x
CC1CCCCC1NS(=O)(=O)c1ccc2c(c1)CC(=O)N2C (stereo unspecified)	i	x
COc1ccccc1CNC(=O)C1=C(C)C(=O)OC12CCC(C)CC2 (stereo unspecified)	i	x
O=C(CSc1nnc(COc2ccc(Cl)cc2)o1)N1CCCC1	i	0.93
Cc1cccc(C)c1OCC(=O)Nc1ccccc1C(F)(F)F	-7.01*	-7.01
O=C(OCc1c(F)cccc1Cl)c1cccnc1Cl	i	0.62
Oc1ccc(C=Nc2ccc(N3CCOCC3)cc2)c(O)c1	i	x
NC(=O)CC(NC(=O)Cc1cccc2ccccc12)c1ccc(N2CCN(c3ccccn3)CC2)c([N+](=O)[O-])c1 (stereo unspecified)	i	0.26
COc1ccccc1NC(=O)c1sc2ncn(Cc3ccccc3C)c(=O)c2c1C	-5.85*	-5.85
Cc1nonc1CC(=O)N1CCCC(C(=O)c2ccc(Cl)cc2)C1 (stereo unspecified)	i	x
Cc1cc2cc(C(c3nnnn3C3CCCC3)N(Cc3cccnc3)Cc3ccco3)c(=O)[nH]c2cc1C (stereo unspecified)	-6.02*	-6.02
COc1ccc(CCNC(=O)Cc2ccc(OCc3ccccc3)c(OC)c2[N+](=O)[O-])cc1OCc1ccccc1	-7.67*	-7.67
COC(=O)c1cn(NC(=O)c2cc(OC)cc(OC)c2)c(=O)c2ccccc12	i	0.43
O=C(Nc1cccc(/C=C/c2ccccn2)c1)c1ccc(-n2cncn2)c([N+](=O)[O-])c1	i	x
O=C(NNC(=O)C1CC(=O)N(Cc2ccccc2)C1)c1ccc(F)cc1 (stereo unspecified)	i	1.36
Cc1cc(-c2ccc(C(C)C)c(S(=O)(=O)N3CCN(c4ccccc4)CC3)c2)on1	i	x
O=C(NCC(c1ccco1)N1CCCC1)c1ccc(S(=O)(=O)Nc2ccccc2F)cc1 (stereo unspecified)	i	0.06
O=C(c1ccc(NC(=O)C(c2ccccc2)c2ccccc2)cc1)c1ccc(C(=O)O)c(C(=O)O)c1	i	1.22
CC1CN(C(=O)CCC(=O)N2CCN(c3cccc(C(F)(F)F)c3)CC2)c2ccccc2O1 (stereo unspecified)	i	x
O=C(Nc1ccccc1)c1cn(CCBr)cn1	i	0.81
COc1ccc(S(=O)(=O)N2CCN(C(=O)Nc3ccccc3OC)CC2)cc1	i	x
COc1ccc(NC(=O)CC23CC4CC(CC(C4)C2)C3)cn1	i	18.3*
SMILES	KCNQ2 inh	KCNQ2 enhance
CC(C)(C)c1ccc(CN(Cc2ccccc2)C(c2ccccn2)c2nnnn2C(C)(C)C)cc1 (stereo unspecified)	-9.41*	-9.41
CCCCOc1ccc(Cc2c(Cl)nc(SC)nc2N2CCOCC2)cc1	i	x
Nc1ccccc1SCc1ccccc1Cl	i	x
Cc1ccc(C)c2nc(SCC(=O)N3CCCc4ccccc43)c(C#N)cc12	-7.74*	-7.74
CCn1c(SCC(=O)NC(C)c2ccccc2)nc2ccccc21 (stereo unspecified)	i	x
O=C(c1cc(-c2ccccn2)nc2ccc(Cl)cc12)N1CCN(CCc2ccccc2)CC1	-5.65*	-5.65
Cc1ccc(CN2CCc3c(OCC(=O)Nc4cccc(C)c4C)cccc3C2=O)cc1	-7.17*	-7.17
Oc1cc(Br)ccc1C=Nc1ccc(N2CCCCC2)cc1	-5.76*	-5.76
CCN(CC(=O)NCC(=O)Nc1ccc(Br)cc1C)Cc1ccccc1	i	x
Cc1ccc(S(=O)(=O)N2c3cc(C)ccc3OCC2C(C)(C)C)cc1 (stereo unspecified)	-6.25*	-6.25
CN1/C(=C\C=O)C(C)(C)c2ccccc21	i	1.51
CSCC(=O)N1CCCC(N2CCN(c3cccc(C(F)(F)F)c3)CC2)C1 (stereo unspecified)	-6.77*	-6.77
Cc1cc(C(=O)NCC(=O)OC(C(=O)Nc2cc(C(F)(F)F)ccc2Cl)c2ccccc2)ccc1[N+](=O)[O-] (stereo unspecified)	-5.79*	-5.79
CCOC(=O)COc1ccccc1C1Nc2ccccc2C(=O)N1c1cccc(Cl)c1 (stereo unspecified)	i	x
C[C@@H](C(=O)Nc1ccc2ccccc2c1)[C@H]1C[C@]1(C)[C@H](NC(=O)OCc1ccccc1)c1ccccc1	-5.89*	-5.89
CC(C)(C)n1nnnc1C(c1ccc(C(F)(F)F)cc1)N(Cc1ccc(F)cc1)Cc1ccco1 (stereo unspecified)	-6.54*	-6.54
Cc1csc(NC(=O)CSc2nc(=O)n(CCN(C)C)c3c2CCCC3)n1	i	0.88
CC(C)Sc1nc2[nH]ncc2c(=O)[nH]1	i	0.37
C/C=C/c1ccc(OCCNCc2ccccc2)c(OC)c1	i	x
O=C(CCc1ccccc1)NC(=S)Nc1cc(C(F)(F)F)ccc1N1CCOCC1	-6.25*	-6.25
CCN(CC)C(=O)C(=O)c1cn(CCOc2ccccc2)c2ccccc12	-7.35*	-7.35
COc1ccc(-c2cc(C(=O)NNC(=O)c3csc(N4CCOCC4)n3)c3ccccc3n2)cc1OC	i	0.04
Nc1c(C(O)(C(F)(F)F)C(F)(F)F)cc(C(O)(C(F)(F)F)C(F)(F)F)c2ccccc12	i	x
COc1ccc2cc(C(=O)NCCCN3CCCC3=O)[nH]c2c1	i	0.94
COc1ccc(C)cc1N(C)C(=O)Cc1c(C(=O)O)n(C)c2ccccc12	i	x
SMILES	KCNQ2 inh	KCNQ2 enhance
CC(C)(C)c1oc(C(=O)O)cc1CN1CCOCC1	i	x
S=c1nccc(-c2ccc(Cl)cc2)[nH]1	i	x
COc1ccc(CNC(=O)CN(Cc2ccc(C)cc2)C(=O)c2csnn2)cc1	i	1.88
Cc1ccc(O)c(C(=O)c2cnc(/N=C(\N)N(C)C)nc2)c1	i	0.3
CC12CCC(C(=O)N3CCC(Cc4ccccc4)CC3)(C(=O)C1=O)C2(C)C (stereo unspecified)	i	x
CC(=O)c1ccc(-c2cccc(-c3nc4ccccn4c3NC3CCCCC3)c2)cc1	-5.76*	-5.76
CN1CCN(C(=O)Nc2cccc(-c3ccccc3)c2)CC1	i	0.17
COc1cccc(/C=C(/C(=O)OCC(=O)NCC2CCCO2)c2ccccc2)c1 (stereo unspecified)	i	x
CCOC(=O)c1nn(-c2ccc(C)cc2)cc1C(=O)c1ccccc1	i	x
CCN(CC)S(=O)(=O)c1cccc(C(=O)NC(C)C(c2cccs2)N2CCCC2)c1 (stereo unspecified)	i	x
CC1CCN=C(N)S1 (stereo unspecified)	i	x
CCCOc1ccc(C(CC(=O)O)NC(=O)c2sc3ccccc3c2Cl)cc1 (stereo unspecified)	i	0.21
C=CCOc1ccc(CNn2cn[nH]c2=S)cc1	i	0.06
CNC(=O)NC(=O)C(NC1CCCc2ccccc21)c1ccccc1 (stereo unspecified)	i	x
Cc1ccc(-c2nn(-c3ccccc3)cc2C(=O)O)o1	i	x
Cc1cc(=O)[nH]c(SCC(=O)N2CCCc3ccccc32)n1	-6.18*	-6.18
